Records with an inconclusive call do not appear. Where a call stands in place of a potency, no number is given. Activity calls are given as the source filed them. Calls come from the whole dose curve; as a rule, active = well fitted cell-killing curve with a large enough effect; inconclusive = small, poorly fitted or top-dose-only effect; inactive = flat fitted curve, though single readings scatter. Peptide text beside a SMILES is read from it. * marks the point of attachment. Hexanoyl = CCCCCC(=O)*
Assay: SDT Cancer Cell Toxicity qHTS against the NCATS CANVASS Library (AID 1347365); note: nearly all actives have a fitted effect of over 60% in size
Conditions: SDT dog glioma viability, ATP luminescence, 72 h; series mostly up to 46.1 µM
Summary of the method: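 Cytotoxicity is measured from cellular ATP: compounds in an 11-point concentration series are pinned onto SDT cells, incubated 72 hr at 37C, then CellTiterGlo is added and luminescence read.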

Row | Compound | Potency
1 | CCC(C)=C1OC(=O)[C@H](C)[C@H](O)[C@H](Cc2cccnc2)NC(=O)C(NC(=O)c2ncccc2O)C(C)OC1=O (stereo not given in full) | inactive
2 | C[C@@]12CCC[C@@](C)(C(=O)O)[C@H]1CC[C@@]13C[C@@H](CC[C@H]12)[C@](C)(O)C3 | inactive
3 | C=C1C[C@]23C=CC(=O)[C@@](C)(CCCC(C)C(=O)N[C@@H](CO)C(=O)O)[C@@H]2C[C@@H]1CC3 (stereo not given in full) | inactive
4 | COc1cc2ccc(=O)oc2c(O)c1O[C@@H]1O[C@H](CO)[C@@H](O)[C@H](O)[C@H]1O | inactive
5 | CO[C@@H](C[C@@H](C)[C@@H](O)/C=C/C=C/CNC(=O)C(C)(C)[C@H](O)\C(C)=C/C=C\C=C\Cc1cnco1)[C@]1(O)[C@@H](C)C(=O)N(C)[C@@]12COC2=O | inactive
6 | O=C1CC(c2ccc(O)cc2)Oc2cc(O)cc(O)c21 (stereo not given) | inactive
7 | CN1CC[C@@]23c4ccccc4N[C@@H]1[C@@]21CCN(C)[C@@H]3Nc2ccccc21 | inactive
8 | C[C@@]12CCC[C@@](C)(C(=O)O)[C@H]1C[C@@H](O)[C@@]13C[C@@H](CC[C@@H]21)[C@](C)(O)C3 | inactive
9 | O=Cc1ccc2n1C[C@]1(OC2)O[C@H](CO)[C@@H](O)[C@@H]1O | inactive
10 | C=C[C@@]1(C)CC[C@@H]([C@H](C)C(C)=O)O1 | inactive
11 | C/C=C(/CO)C(=O)O[C@@H]1[C@H](O)[C@@H](C(=O)OC)O[C@@H]2C[C@H]3OC(n4cnc5c(N)ncnc54)[C@H](OC)[C@H]3O[C@@]12O (stereo not given in full) | inactive
12 | C/C=C/[C@H]1[C@H]2C(=O)c3c(O)c(C)c(O)c(C)c3[C@]1(C(=O)O)C(=O)C=C2C | inactive
13 | C[C@@]12C[C@@H](C[C@@H]3C(=O)O[C@@H](c4ccoc4)[C@H](OC(=O)c4ccccc4)[C@@H]31)OC2=O | inactive
14 | C=C1CCC2C(C)(C(=O)O)CCC(CC/C(C)=C/C(=O)NC(CCC(N)=O)C(=O)O)[C@@]2(C)C1 (stereo not given in full) | inactive
15 | C=C1[C@@]2(C)CC3C4(C)CCC(O)C(C)(C)C4CCC3(C)[C@]1(C(=O)OC)C(=O)C(C)(O)C2=O (stereo not given in full) | inactive
16 | CC(C)=CCC[C@]1(C)[C@H]2CC(=O)[C@@]3(CO3)[C@@H]1C2 | inactive
17 | CCCCCC(=O)N[C@@H](CC(C)C)C(=O)N[C@H](C=O)CCC(=O)O (Hexanoyl-Leu-Glu-aldehyde) | inactive
18 | COc1ccc([C@@H]2c3cc4c(cc3C(=O)C(C)C2C)OCO4)cc1OC (stereo not given in full) | inactive
19 | CC1(C)CC[C@]2(CO)CC[C@]3(C)C(=CCC4[C@@]5(C)CC[C@H](O)C(C)(C)C5CC[C@]43C)C2C1 (stereo not given in full) | inactive

Assay: KB-3-1 Cancer Cell Toxicity qHTS against the NCATS CANVASS Library (AID 1347366); note: nearly all actives have a fitted effect of over 75% in size; note: potency is the fitted concentration of half-maximal effect
Conditions: KB-3-1 viability, CellTiter-Glo luminescence, 72 h; series mostly up to 46.1 µM
Summary of the method: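 500 KB-3-1 cells/well; compounds pin-transferred, 11-pnt series; 72 hr, 37C/5% CO2; CellTiter-Glo, 10 min RT; luminescence read-out.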

Row | Compound | Potency
20 | CN1C(=O)C(=O)N2C(=C[C@]3(c4c[nH]c5ccccc45)c4ccccc4N[C@H]23)C1=O | inactive
21 | C/C=C1/C2=CCCN3C(=O)O[C@H]([C@H]1O)[C@H]23 | inactive
22 | O=C1CC(c2ccc(O)cc2)Oc2ccccc21 (stereo not given) | inactive
23 | COC1C(C)OC(OCC23C[C@@H]4[C@H](C)CC[C@H]4C4(C=O)CC2C=C(C(C)C)C34C(=O)O)[C@@H](O)[C@H]1O (stereo not given in full) | inactive
24 | CN1CC[C@@]2([C@@]34CCN(C)[C@@H]3Nc3ccccc34)c3ccccc3N[C@@H]12 | inactive
25 | COc1ccc(-c2oc3cc(OC)cc(OC)c3c(=O)c2O)cc1 | inactive
26 | Cc1cc(O)cc2c1C(=O)c1c(O)cc(O)cc1C2=O | inactive
27 | C=C(C)C(=O)O[C@H]1C[C@@]2(C)OC(=CC2=O)/C(C)=C\[C@H]2OC(=O)C(=C)[C@H]12 | 3.32 µM (active)
28 | C=C[C@]1(C)CC[C@@H]([C@H](C)C(=O)CC=C(C)C)O1 | inactive
29 | [C-]#[N+][C@@]12C(=O)[C@@H]3[C@@H](O[C@@]4(C(=O)N(C)c5cccc1c54)C3(C)C)C(=O)[C@@]2(C)C=C | inactive
30 | COC(=O)c1cccc2oc(-c3cccc4oc(-c5c(C)cccc5O)nc34)nc12 | inactive
31 | C[C@@]12CCC[C@@](C)(C(=O)OP(=O)(O)OC[C@H]3O[C@@H](n4cnc5c(N)ncnc54)[C@H](O)[C@@H]3O)[C@H]1C[C@@H](O)[C@@]13C[C@@H](CC[C@@H]21)[C@](C)(O)C3 | inactive
32 | CCC(C)=C1OC(=O)[C@H](C)[C@H](O)[C@H](Cc2cccnc2)NC(=O)C(NC(=O)c2ncccc2O)C(C)OC1=O (stereo not given in full) | inactive
33 | COc1cc2ccc(=O)oc2c(O)c1O[C@@H]1O[C@H](CO)[C@@H](O)[C@H](O)[C@H]1O | inactive
34 | C/C(=C\[C@@H](C)CC/C=C/CC/C=C/C(=O)O)[C@@H](O)[C@H](C)C(=O)CCCC1CC(=O)NC(=O)C1 | inactive
35 | CO[C@@H](C[C@@H](C)[C@@H](O)/C=C/C=C/CNC(=O)C(C)(C)[C@H](O)\C(C)=C/C=C\C=C\Cc1cnco1)[C@]1(O)[C@@H](C)C(=O)N(C)[C@@]12COC2=O | inactive
36 | O=C1CC(c2ccc(O)cc2)Oc2cc(O)cc(O)c21 (stereo not given) | inactive
37 | O=C1CC(c2ccc(O)cc2)Oc2cc(O)ccc21 (stereo not given) | inactive
38 | CN1CC[C@@]23c4ccccc4N[C@@H]1[C@@]21CCN(C)[C@@H]3Nc2ccccc21 | inactive
39 | C[C@@]12CCC[C@@](C)(C(=O)O)[C@H]1C[C@@H](O)[C@@]13C[C@@H](CC[C@@H]21)[C@](C)(O)C3 | inactive
40 | C=C[C@@]1(C)CC[C@@H]([C@H](C)C(C)=O)O1 | inactive
41 | C/C=C(/CO)C(=O)O[C@@H]1[C@H](O)[C@@H](C(=O)OC)O[C@@H]2C[C@H]3OC(n4cnc5c(N)ncnc54)[C@H](OC)[C@H]3O[C@@]12O (stereo not given in full) | inactive
42 | C/C=C/[C@H]1[C@H]2C(=O)c3c(O)c(C)c(O)c(C)c3[C@]1(C(=O)O)C(=O)C=C2C | inactive
43 | CC(C)=CCC[C@]1(C)[C@H]2CC(=O)[C@@]3(CO3)[C@@H]1C2 | inactive
44 | COc1ccc([C@@H]2c3cc4c(cc3C(=O)C(C)C2C)OCO4)cc1OC (stereo not given in full) | inactive
45 | CC1(C)CC[C@]2(CO)CC[C@]3(C)C(=CCC4[C@@]5(C)CC[C@H](O)C(C)(C)C5CC[C@]43C)C2C1 (stereo not given in full) | inactive

From PubChem BioAssay (NCATS)
